For 40 sequences, PBM binding z-score results are on record in the supplement of paper PMC6555819.

This assay has as its system PPARa:RXRa (NR concentration 270 nM, RXRa partner concentration 90 nM). Kind of assay: PBM binding z-score (relative to random genomic background probes); higher = stronger binding; sequences stand for … in GC…GCGATTGACAGCGTAGAATGAAGG
A digest of the protocol: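 For binding z-scores, the reference was random background probes on custom Agilent 4×180K protein-binding microarrays. These arrays were incubated 1 h with ligand-free nuclear receptor dimers in PBS pH 7.4, 2% milk, 0.02% Triton X-100, 1 mM DTT, 0.2 mg/mL BSA and 0.4 mg/ml salmon testes DNA. Fluorescence was scanned after antibody detection of each partner (one per run) and regression-normalized.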
The sequence CAGAGTAGGTTATGGGGCATTCAGGCAACGGTGA registered a PBM binding z-score of 2.78.

In turn, TGAATGAGGTTAAACATCAGGGAACGTGGCGTCG gave a PBM binding z-score of 3.88.

Regarding TAGCCTAGGTCATGGGCCCGTATACCACGCGAAC, the PBM binding z-score was 4.

In the case of ACTCGGAGGACTAAGGTCAGAGCTACGCCAGTGA, the PBM binding z-score came out at 2.52.

For the sequence CAAACTAGGTCAAGAAAGGTCAAAGTCGAATGAC, the PBM binding z-score was found to be 6.35.

On to CCGACTAGGGCATAAGGTTACCATAAGCCAGCCC, for which the PBM binding z-score was 2.19.

As for TGTCAAAGTTCAAAGGTAACGTGAGTATCCACAC, the PBM binding z-score was 5.99.

The sequence GCTTGTAGATCAAGGTTAAGCAAGACTAAGCTAA came in with a PBM binding z-score of 1.77.

On to ACAGACAGGTGATGAAAGTAACTCAGGCTATCAT, for which the PBM binding z-score is -0.12.

For the sequence AACTCTAGGTAAAGATAGTTCAGTGAATGCAAAT, the PBM binding z-score was determined as 0.465.

In turn, CGAACGAGGGCATGAGTTGTTAGCAAATGCCGAT displayed a PBM binding z-score of 1.01.

The sequence TCTTGTACATCAGCAGGTTAAGAAAGCTGGCCAA returned a PBM binding z-score of 0.883.

Sequence TCTGCTAGGTAAGTTGGTCAGCTAACGAGCTGCC came in with a PBM binding z-score of -0.166.

ACTATTAGTTGACTTAGGGCAACCCATACGACGC: the PBM binding z-score was determined as 0.137.

GCTCGGAGGACAAGGCCAGAGCTTTGTCCGTAGA gave a PBM binding z-score of -1.69.

For GGAACGAGGGCACAGTTGATAGCATCTGTCGACG, the PBM binding z-score is 1.95.

As to TAGCCTAGGTCATTCAGGTGCCAGTATAGAAAGC, the PBM binding z-score was 3.55.

Take ATACCAAGGGGATCGTGAGGTCGTTGATACTAAC: the PBM binding z-score came out at 0.97.

Regarding ATATGTAGGTTATCGGGTCATTCAATTTGCGCAT, the PBM binding z-score was 5.11.

For TCGAGTAGGTTAGACGGGGCATTCAGCCAACATA, the PBM binding z-score amounted to 0.783.

Sequence CAAACTAGGTCTAAGGTCAAAGTCGAGCCAACCA displayed a PBM binding z-score of 6.52.

Regarding ATATGTAGGTAAGCTGGGGTCATTCAGACTAGGC, the PBM binding z-score amounted to 4.98.

Consider CGGACTAGGTCAAGGACAGTGAATCTCCGCACGC, for which the PBM binding z-score came to 3.77.

Regarding TCGAGTAGGTTAGTGGCATTCAGAATGGCGTCGA, the PBM binding z-score worked out at 0.197.

Sequence CCAGCTAGGTCATGGTCAGCTAATCTACAGTATG displayed a PBM binding z-score of 3.57.

ACTATAAGTTGAGACGAGGGCAACCGATAGGTTG registered a PBM binding z-score of 0.691.

TCTTGTTGATCAACAGGAGGTTAAGAAAGATCGA registered a PBM binding z-score of 1.21.

In turn, CAAACTAGGTCGCGAAAGGTCAAAGTCGAATGAC gave a PBM binding z-score of 6.03.

For the sequence GGAACGAGGGCAAAGTTGATAGCATCTGTCGACG, the PBM binding z-score was 4.11.

For CGTCCAAGGTCAATGTCAGTGAAAGAGACTCGAA, the PBM binding z-score turned out to be 5.35.

For ACAATGAGGTTAAGATCAGGGAAACAGAATACAT, the PBM binding z-score is 3.04.

Consider ACTTACGGGTCAACGAGGTTATAGAACGCGTATA, for which the PBM binding z-score turned out to be 5.87.

In the case of TCTAGTTGGTCAAAGGTCACTCACTCGAAATGCG, the PBM binding z-score was 6.16.

Take TCTCGTTGGTCAAAGGTCACACACTCGAAATGCG: the PBM binding z-score came out at 6.57.

Take TCTGCTGGGTCAGTTGGTCAGCTAACGAGCTGCC: the PBM binding z-score came to 1.4.

Take GCGACTGGGGCATCAGCAGGTTCCCATAACTTAA: the PBM binding z-score worked out at 0.27.

As to CCTAGTGGGCCAAAAAGGTCATTGATGCCGATAA, the PBM binding z-score came to 4.56.

TAGCCTAGGTCATACGGGCCAGTATAGTGTCGGC had a PBM binding z-score of 3.5.

As to CCGACTGGGGCATAAAGGTTACCATACCATCCGG, the PBM binding z-score is 2.47.

For CCTGCTGGGCCATTCAGAGGTCATTGATCATATG, the PBM binding z-score came to 3.65.
